Assay results: PubChem BioAssay (EPA / NIEHS)
Records with an inconclusive call do not appear. The source made the active and inactive calls. The calls were made as follows, unless noted: active = hit-call score of the fitted dose curve at least 0.9, where 1 is the maximum; inconclusive = response in the unintended direction; inactive = score below 0.9.

Tests used:
[1] = ATG_TCF_b_cat_CIS: Attagene CIS-FACTORIAL HepG2 Assay for human T-Cell-Factor with beta-catenin (TCF/b-cat) (AID 2282965; active = hit-call score of the fitted dose curve at least 0.9, where 1 is the maximum; inactive = score below 0.9); conditions: HepG2 TCF/beta-catenin cis-reporter transcription, actives raise or lower the signal
How it was run: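 Measured: reporter mRNA in HepG2 transiently transfected with cis-promoter reporter units, 24 h after chemical addition. Fitting was bidirectional, DMSO as negative control.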

[2] = ATG_TAL_CIS: Attagene CIS-FACTORIAL HepG2 Assay for human TAL Basal Promoter (AID 2282966; active = hit-call score of the fitted dose curve at least 0.9, where 1 is the maximum; inactive = score below 0.9;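 also: background control endpoint measuring basal TAL promoter reporter mRNA not a specific factor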); conditions: HepG2 Attagene cis-factorial TAL promoter reporter; actives raise or lower the signal
How it was run: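 Endogenous transcription-factor activity is sensed in HepG2 cells through transfected cis-promoter reporter constructs. After 24 h dosing, reporter transcripts are quantified by RT-PCR and capillary electrophoresis. Gain or loss of signal is fitted relative to DMSO.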

[3] = ATG_TGFb_CIS: Attagene CIS-FACTORIAL HepG2 Assay for human Transforming Growth Factor (TGF) (AID 2282967; active = hit-call score of the fitted dose curve at least 0.9, where 1 is the maximum; inactive = score below 0.9); conditions: HepG2 Attagene CIS TGFb reporter, mRNA transcription; actives raise or lower the signal
How it was run: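 Endogenous TGFB1-linked transcription factor activity read as reporter mRNA via RT-PCR and capillary electrophoresis, 24 h after dosing transiently transfected HepG2 cells. Gain or loss of signal fitted relative to DMSO.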

[4] = ATG_VDRE_CIS: Attagene CIS-FACTORIAL HepG2 Assay for human Vitamin D Receptor Element (VDRE) (AID 2282968; active = hit-call score of the fitted dose curve at least 0.9, where 1 is the maximum; inactive = score below 0.9); conditions: HepG2 VDRE cis-reporter transcription, actives raise or lower the signal
How it was run: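 Measures endogenous factor activity through cis-element-driven reporter transcripts in transiently transfected HepG2. Cells are treated 24 h; reporter mRNA is quantified by RT-PCR and capillary electrophoresis; fitting is bidirectional.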

[5] = biological target: Nuclear receptor subfamily 1 group I member 3 (Homo sapiens) (UniProt Q14994); assay: ATG_CAR_TRANS: Attagene TRANS-FACTORIAL HepG2 Assay for human Constitutive Androstane Receptor (CAR) (AID 2282969); conditions: HepG2 Attagene TRANS-FACTORIAL CAR reporter;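 also: activators raise reporter mRNA above DMSO so AC50 marks induction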
How it was run: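 Signal is reporter mRNA induction relative to DMSO, measured 24 h after dosing by RT-PCR with fluorescent primer extension and capillary electrophoresis. Human HepG2 liver cells carried transiently transfected chimeric NR-Gal4/GAL4-UAS reporter constructs.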

[6] = biological target: X-box-binding protein 1 (Homo sapiens) (UniProt P17861); assay: ATG_Xbp1_CIS: Attagene CIS-FACTORIAL HepG2 Assay for human X-box Binding Protein 1 (XBP1) (AID 2282972; active = hit-call score of the fitted dose curve at least 0.9, where 1 is the maximum; inactive = score below 0.9); conditions: HepG2 XBP1 cis-element reporter, Attagene multiplex; actives raise or lower the signal
How it was run: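 Changes in reporter transcript abundance, read by RT-PCR and capillary electrophoresis, reflect endogenous transcription factor activity. Transfected HepG2 cells received compound for 24 hours; DMSO defined baseline for bidirectional analysis.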

[7] = ATG_M_19_TRANS: Attagene TRANS-FACTORIAL HepG2 Assay for M19 Transcription Factor (Internal Marker) (AID 2282974); conditions: HepG2 Attagene TRANS-FACTORIAL M19 internal marker reporter
How it was run: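 After transfection of HepG2 with GAL4-UAS-driven reporter constructs, cells are dosed for 24 h. Total RNA is reverse-transcribed, reporter sequences PCR-amplified and labelled, then HpaI-digested and sized by capillary electrophoresis.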

[8] = ATG_GAL4_TRANS: Attagene TRANS-FACTORIAL HepG2 Assay for GAL4 (Internal Marker) (AID 2282976); conditions: HepG2 Attagene TRANS GAL4 internal marker reporter
How it was run: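 Fluorescence from capillary electrophoresis of labelled RT-PCR products quantifies reporter mRNA induction after 24 h dosing of HepG2 cells carrying transfected GAL4-UAS reporter transcription units. Vehicle DMSO serves as baseline.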

[9] = biological target: Bile acid receptor (Homo sapiens) (UniProt Q96RI1); assay: ATG_FXR_TRANS: Attagene TRANS-FACTORIAL HepG2 Assay for Farnesoid X Receptor (FXR) (AID 2282979); conditions: HepG2 Attagene TRANS FXR-GAL4 reporter transcription;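 also: hits raise reporter mRNA above DMSO so AC50 marks FXR activation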
How it was run: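 Chimeric FXR-GAL4 activity in transiently transfected human HepG2 liver cells is scored as induction of reporter mRNA after 24 h of dosing. Detection uses RT-PCR with fluorescent labelling and capillary electrophoresis, with DMSO serving as baseline.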

[10] = biological target: Oxysterols receptor LXR-alpha (Homo sapiens) (UniProt Q13133); assay: ATG_LXRa_TRANS: Attagene TRANS-FACTORIAL HepG2 Assay for human Liver X Receptor alpha (LXRa) (AID 2282980); conditions: HepG2 Attagene TRANS reporter, LXRa transactivation
How it was run: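 Transient HepG2 transfectants, 24 h dosing, RT-PCR/CE mRNA reporter quantitation; gain-of-signal vs DMSO.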

[11] = biological target: Oxysterols receptor LXR-beta (Homo sapiens) (UniProt P55055); assay: ATG_LXRb_TRANS: Attagene TRANS-FACTORIAL HepG2 Assay for human Liver X Receptor beta (LXRb) (AID 2282981); conditions: HepG2 Attagene TRANS GAL4-LXRb reporter, mRNA
How it was run: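 After 24 h of chemical treatment, transfected HepG2 cells yield total RNA; reporter cDNA is PCR-amplified, FAM-labelled, HpaI-cut and run on capillary electrophoresis. Signal reflects chimeric LXRb-Gal4 activity on GAL4-UAS reporters.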

[12] = ATG_M_32_TRANS: Attagene TRANS-FACTORIAL HepG2 Assay for M32 Transcription Factor (Internal Marker) (AID 2282984); conditions: HepG2 Attagene TRANS M32 internal marker reporter;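 also: transcript level of a background control reporter unit measured by RT-PCR and capillary electrophoresis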
How it was run: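 Cell-based TRANS-format assay in HepG2: exogenous chimeric GAL4 reporter units transiently expressed, compounds applied 24 h. Reporter mRNA detected by RT-PCR plus capillary electrophoresis; this readout is an internal background marker.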

[13] = biological target: Transcriptional activator Myb (Homo sapiens) (UniProt P10242); assay: ATG_Myb_CIS: Attagene CIS-FACTORIAL HepG2 Assay for human Myeloblastosis (Myb) Proto-Oncogene Transcription Factor (AID 2282986; active = hit-call score of the fitted dose curve at least 0.9, where 1 is the maximum; inactive = score below 0.9); conditions: HepG2 Attagene CIS-FACTORIAL Myb reporter transcription; actives raise or lower the signal
How it was run: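 Endogenous transcription factor activity at a Myb-responsive cis element is reported in human liver HepG2 cells after 24 h chemical treatment. Reporter mRNA is detected by RT-PCR and capillary electrophoresis fluorescence, with DMSO as baseline.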

[14] = ATG_M_06_TRANS: Attagene TRANS-FACTORIAL HepG2 Assay for M06 Transcription Factor (Internal Marker) (AID 2282983); conditions: HepG2 Attagene TRANS M06 internal marker reporter;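 also: reporter transcript level by RT-PCR then capillary electrophoresis fluorescence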
How it was run: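 Human liver HepG2 cells bearing transiently transfected chimeric NR-GAL4 reporter units were treated with chemicals for 24 h. Total RNA was reverse-transcribed, reporter sequences amplified and labelled, then quantified by capillary electrophoresis. Activity was fitted upward relative to DMSO.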

[15] = biological target: Estrogen receptor (Homo sapiens) (UniProt P03372); assay: ATG_ERa_TRANS: Attagene TRANS-FACTORIAL HepG2 Assay for human Estrogen Receptor alpha (ERa) (AID 2282970); conditions: HepG2 Attagene TRANS ERa GAL4 reporter, mRNA
How it was run: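 Transfected HepG2 cells carrying GAL4-UAS-driven reporter units were dosed for 24 hours. Total RNA was reverse-transcribed, reporter sequences PCR-amplified, FAM-labelled, HpaI-digested and resolved by capillary electrophoresis. Increases over DMSO control defined activity.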

[16] = biological target: Nuclear receptor subfamily 4 group A member 2 (Homo sapiens) (UniProt P43354); assay: ATG_NURR1_TRANS: Attagene TRANS-FACTORIAL HepG2 Assay for human Nuclear Receptor Related Protein 1 (NURR1) (AID 2282985); conditions: HepG2 Attagene TRANS reporter, mRNA readout
How it was run: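 Measures transcriptional activation by an exogenous NR-Gal4 chimera in transfected HepG2 liver cells. After 24 h, reporter RNA is reverse-transcribed, amplified and resolved by capillary electrophoresis; DMSO defines baseline.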

[17] = biological target: Estrogen-related receptor gamma (Homo sapiens) (UniProt P62508); assay: ATG_ERRg_TRANS: Attagene TRANS-FACTORIAL HepG2 Assay for human Estrogen-Related Receptor gamma (ERRg) (AID 2282977); conditions: HepG2 Attagene TRANS reporter, ERRg transactivation;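 also: hits increase reporter signal over DMSO so potencies reflect activators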
How it was run: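 Exogenous NR-Gal4 chimera activity was assessed in HepG2 cells bearing transfected GAL4-UAS reporters. After 24 h dosing, total RNA underwent RT-PCR, fluorescent primer extension and HpaI digestion before capillary electrophoresis, with gain of signal scored against DMSO.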

[18] = biological target: Glucocorticoid receptor (Homo sapiens) (UniProt P04150); assay: ATG_GR_TRANS: Attagene TRANS-FACTORIAL HepG2 Assay for human Glucocorticoid Receptor (GR) (AID 2282978); conditions: HepG2 Attagene TRANS GR reporter, mRNA transcription;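 also: activators score as hits since higher reporter transcript over DMSO is fitted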
How it was run: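 Multiplexed TRANS reporter system, HepG2; 24 h exposure; RNA → oligo(dT) RT → reporter-specific PCR → 6-FAM primer extension → HpaI cut → CE fluorescence. Gain-of-signal vs DMSO.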

[19] = biological target: Hepatocyte nuclear factor 4-alpha (Homo sapiens) (UniProt P41235); assay: ATG_HNF4a_TRANS: Attagene TRANS-FACTORIAL HepG2 Assay for human Hepatocyte Nuclear Factor 4 alpha (HNF4a) (AID 2282982); conditions: HepG2 HNF4a transactivation reporter, mRNA readout
How it was run: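 Multiplexed reporter assay: transfected HepG2, 24 h exposure, total RNA → oligo(dT) RT → PCR → 6-FAM extension → HpaI digest → CE fluorescence. DMSO = negative control.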

[20] = biological target: Steroid hormone receptor ERR1 (Homo sapiens) (UniProt P11474); assay: ATG_ERRa_TRANS: Attagene TRANS-FACTORIAL HepG2 Assay for human Estrogen-Related Receptor alpha (ERRa) (AID 2282971); conditions: HepG2 Attagene TRANS reporter, ERRa transactivation
How it was run: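 HepG2 cells were transiently transfected with multiple GAL4-UAS reporter units, then dosed with compound for 24 h. Total RNA was reverse-transcribed, reporter cDNA PCR-amplified and fluorescently labelled, and fragments resolved by capillary electrophoresis; induction was compared with DMSO.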

Measured: AC50

Sequence of Estrogen receptor (Homo sapiens) (P03372 whole entry, looked up, the tested form may be a part): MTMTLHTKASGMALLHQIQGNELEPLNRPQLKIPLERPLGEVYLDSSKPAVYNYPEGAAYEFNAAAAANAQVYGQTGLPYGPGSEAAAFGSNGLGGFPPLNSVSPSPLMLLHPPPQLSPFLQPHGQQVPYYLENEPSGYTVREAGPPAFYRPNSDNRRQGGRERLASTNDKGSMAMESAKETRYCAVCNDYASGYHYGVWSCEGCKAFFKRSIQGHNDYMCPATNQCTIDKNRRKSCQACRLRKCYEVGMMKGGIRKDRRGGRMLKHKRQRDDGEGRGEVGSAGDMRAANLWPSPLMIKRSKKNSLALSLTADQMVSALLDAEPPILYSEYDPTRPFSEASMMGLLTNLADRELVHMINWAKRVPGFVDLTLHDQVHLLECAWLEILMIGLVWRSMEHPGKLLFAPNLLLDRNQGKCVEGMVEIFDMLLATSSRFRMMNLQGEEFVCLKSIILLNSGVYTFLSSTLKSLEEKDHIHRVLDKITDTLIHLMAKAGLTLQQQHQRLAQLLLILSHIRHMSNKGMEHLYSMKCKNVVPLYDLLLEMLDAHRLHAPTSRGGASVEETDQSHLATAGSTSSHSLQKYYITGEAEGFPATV
Sequence of Glucocorticoid receptor (Homo sapiens) (P04150 whole entry, looked up): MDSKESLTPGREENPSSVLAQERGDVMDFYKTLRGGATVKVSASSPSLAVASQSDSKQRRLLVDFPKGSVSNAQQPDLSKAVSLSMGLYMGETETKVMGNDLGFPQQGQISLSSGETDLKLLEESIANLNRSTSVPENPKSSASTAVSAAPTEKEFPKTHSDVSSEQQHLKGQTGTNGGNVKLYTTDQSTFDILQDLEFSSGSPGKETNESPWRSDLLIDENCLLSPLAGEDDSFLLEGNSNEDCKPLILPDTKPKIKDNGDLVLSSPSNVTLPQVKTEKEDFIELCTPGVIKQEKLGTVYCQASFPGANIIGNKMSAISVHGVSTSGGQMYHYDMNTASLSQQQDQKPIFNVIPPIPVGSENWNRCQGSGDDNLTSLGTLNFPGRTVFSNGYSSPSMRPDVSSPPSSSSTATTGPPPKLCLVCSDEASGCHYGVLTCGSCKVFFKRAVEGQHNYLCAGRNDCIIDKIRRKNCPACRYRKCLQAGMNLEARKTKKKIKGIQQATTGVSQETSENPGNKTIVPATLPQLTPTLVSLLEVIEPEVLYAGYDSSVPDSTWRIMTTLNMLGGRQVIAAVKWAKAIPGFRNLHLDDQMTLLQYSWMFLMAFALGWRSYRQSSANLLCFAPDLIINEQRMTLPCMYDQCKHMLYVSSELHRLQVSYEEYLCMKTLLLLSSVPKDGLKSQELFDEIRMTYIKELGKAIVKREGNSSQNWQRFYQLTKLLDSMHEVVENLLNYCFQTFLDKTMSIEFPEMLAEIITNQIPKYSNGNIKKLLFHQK
Sequence of Transcriptional activator Myb (Homo sapiens) (P10242 whole entry, looked up): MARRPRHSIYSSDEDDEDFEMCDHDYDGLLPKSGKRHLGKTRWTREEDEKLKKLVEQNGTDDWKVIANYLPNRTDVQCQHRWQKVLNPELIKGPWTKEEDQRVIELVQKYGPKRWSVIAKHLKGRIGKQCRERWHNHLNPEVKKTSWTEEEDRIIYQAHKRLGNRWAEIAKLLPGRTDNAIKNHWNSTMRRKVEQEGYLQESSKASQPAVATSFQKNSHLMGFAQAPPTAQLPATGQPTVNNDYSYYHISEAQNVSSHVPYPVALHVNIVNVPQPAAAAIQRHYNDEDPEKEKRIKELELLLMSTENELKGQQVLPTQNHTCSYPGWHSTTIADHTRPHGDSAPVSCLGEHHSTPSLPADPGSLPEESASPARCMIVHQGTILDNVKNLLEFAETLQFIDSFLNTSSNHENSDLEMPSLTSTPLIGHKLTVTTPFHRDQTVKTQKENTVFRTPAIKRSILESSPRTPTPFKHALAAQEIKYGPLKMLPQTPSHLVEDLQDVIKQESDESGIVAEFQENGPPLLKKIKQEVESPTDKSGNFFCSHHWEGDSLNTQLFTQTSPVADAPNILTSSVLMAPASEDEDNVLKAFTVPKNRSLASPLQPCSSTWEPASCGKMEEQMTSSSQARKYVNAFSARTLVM
Sequence of X-box-binding protein 1 (Homo sapiens) (P17861 whole entry, looked up): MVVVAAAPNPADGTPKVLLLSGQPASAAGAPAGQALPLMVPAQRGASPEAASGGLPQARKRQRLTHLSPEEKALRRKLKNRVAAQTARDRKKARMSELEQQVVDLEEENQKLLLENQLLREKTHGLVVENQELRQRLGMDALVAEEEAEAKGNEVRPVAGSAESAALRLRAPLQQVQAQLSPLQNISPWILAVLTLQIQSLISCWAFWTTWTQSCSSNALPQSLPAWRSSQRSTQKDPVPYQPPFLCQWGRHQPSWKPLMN
Sequence of Nuclear receptor subfamily 4 group A member 2 (Homo sapiens) (P43354 whole entry, looked up, the tested form may be a part): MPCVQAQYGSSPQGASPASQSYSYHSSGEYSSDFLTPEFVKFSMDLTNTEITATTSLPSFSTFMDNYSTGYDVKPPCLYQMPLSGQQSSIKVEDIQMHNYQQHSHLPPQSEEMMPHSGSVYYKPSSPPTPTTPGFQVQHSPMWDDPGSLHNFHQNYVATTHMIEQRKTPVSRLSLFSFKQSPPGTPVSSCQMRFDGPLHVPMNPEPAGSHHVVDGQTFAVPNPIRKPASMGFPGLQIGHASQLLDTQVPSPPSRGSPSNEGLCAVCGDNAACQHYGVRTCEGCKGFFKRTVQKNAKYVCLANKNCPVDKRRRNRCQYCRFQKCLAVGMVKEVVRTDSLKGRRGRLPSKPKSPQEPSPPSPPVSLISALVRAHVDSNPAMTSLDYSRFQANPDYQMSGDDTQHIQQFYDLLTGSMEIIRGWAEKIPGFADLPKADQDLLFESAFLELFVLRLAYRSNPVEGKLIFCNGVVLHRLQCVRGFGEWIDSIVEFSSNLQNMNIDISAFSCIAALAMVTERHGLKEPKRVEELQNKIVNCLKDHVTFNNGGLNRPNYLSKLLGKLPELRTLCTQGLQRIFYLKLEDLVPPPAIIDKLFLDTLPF
Sequence of Oxysterols receptor LXR-alpha (Homo sapiens) (Q13133 whole entry, looked up): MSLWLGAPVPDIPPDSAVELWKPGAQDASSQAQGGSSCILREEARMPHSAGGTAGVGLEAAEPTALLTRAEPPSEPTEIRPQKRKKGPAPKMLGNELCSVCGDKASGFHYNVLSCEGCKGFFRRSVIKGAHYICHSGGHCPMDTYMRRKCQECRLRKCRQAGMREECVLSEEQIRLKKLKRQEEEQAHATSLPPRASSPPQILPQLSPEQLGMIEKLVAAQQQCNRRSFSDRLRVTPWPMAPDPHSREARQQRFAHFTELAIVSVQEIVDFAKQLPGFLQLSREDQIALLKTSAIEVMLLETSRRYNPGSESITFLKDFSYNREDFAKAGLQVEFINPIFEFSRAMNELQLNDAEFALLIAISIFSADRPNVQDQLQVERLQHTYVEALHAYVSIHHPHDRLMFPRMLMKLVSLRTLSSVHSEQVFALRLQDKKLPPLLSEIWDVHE
Sequence of Oxysterols receptor LXR-beta (Homo sapiens) (P55055 whole entry, looked up, the tested form may be a part): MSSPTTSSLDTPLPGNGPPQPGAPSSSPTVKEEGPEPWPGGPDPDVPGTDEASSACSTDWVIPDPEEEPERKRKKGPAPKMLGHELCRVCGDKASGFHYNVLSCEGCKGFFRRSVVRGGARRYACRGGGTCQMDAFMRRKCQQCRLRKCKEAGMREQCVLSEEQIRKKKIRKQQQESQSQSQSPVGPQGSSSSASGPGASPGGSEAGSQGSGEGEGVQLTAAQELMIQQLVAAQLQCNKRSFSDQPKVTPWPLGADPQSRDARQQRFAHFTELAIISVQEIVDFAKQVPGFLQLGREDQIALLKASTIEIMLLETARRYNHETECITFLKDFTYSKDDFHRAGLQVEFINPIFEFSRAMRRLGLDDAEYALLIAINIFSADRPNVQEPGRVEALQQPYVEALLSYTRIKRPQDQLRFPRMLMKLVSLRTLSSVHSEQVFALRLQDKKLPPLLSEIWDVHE
Sequence of Bile acid receptor (Homo sapiens) (Q96RI1 whole entry, looked up, the tested form may be a part): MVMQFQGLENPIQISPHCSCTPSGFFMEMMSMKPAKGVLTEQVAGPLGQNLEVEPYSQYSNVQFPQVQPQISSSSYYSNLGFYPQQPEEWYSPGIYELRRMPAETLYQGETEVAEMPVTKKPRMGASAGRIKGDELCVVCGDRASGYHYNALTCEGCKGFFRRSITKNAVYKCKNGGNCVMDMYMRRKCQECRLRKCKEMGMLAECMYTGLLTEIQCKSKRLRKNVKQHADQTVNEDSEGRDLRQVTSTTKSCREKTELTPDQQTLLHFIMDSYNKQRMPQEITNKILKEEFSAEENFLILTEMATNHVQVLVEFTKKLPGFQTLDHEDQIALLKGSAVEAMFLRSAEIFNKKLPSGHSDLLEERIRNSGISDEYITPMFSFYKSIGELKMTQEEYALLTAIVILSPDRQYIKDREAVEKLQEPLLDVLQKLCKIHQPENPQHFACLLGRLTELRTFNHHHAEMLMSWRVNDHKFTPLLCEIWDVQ
Sequence of Steroid hormone receptor ERR1 (Homo sapiens) (P11474 whole entry, looked up, the tested form may be a part): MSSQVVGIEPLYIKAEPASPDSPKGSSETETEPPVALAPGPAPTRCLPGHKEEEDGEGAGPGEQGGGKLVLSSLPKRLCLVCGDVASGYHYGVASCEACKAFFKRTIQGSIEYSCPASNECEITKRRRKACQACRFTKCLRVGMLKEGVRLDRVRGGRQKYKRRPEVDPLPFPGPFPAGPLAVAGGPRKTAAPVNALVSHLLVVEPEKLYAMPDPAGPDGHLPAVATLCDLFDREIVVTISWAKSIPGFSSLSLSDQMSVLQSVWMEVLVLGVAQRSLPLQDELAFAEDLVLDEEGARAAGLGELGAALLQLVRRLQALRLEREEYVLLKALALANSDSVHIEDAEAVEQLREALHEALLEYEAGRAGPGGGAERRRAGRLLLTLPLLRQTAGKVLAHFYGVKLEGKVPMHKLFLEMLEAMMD

CCCCc1ccc2c(n1)[C@@H](c1ccc(OC)cc1C[C@H](C)C(=O)O)[C@H](C(=O)O)[C@H]2c1ccc2c(c1)OCO2
not listed: [14] | [15] | [16] | [17] | [18] | [19] | [20]
inactive: all other assays above

CC(=O)OCCOCCOCCOC(C)=O
inactive: [1] | [2] | [3] | [4] | [6] | [7] | [8] | [11] | [14] | [13]

O=c1c(O)c(-c2ccc(O)c(O)c2)oc2cc(O)cc(O)c12
active: [15] 14.9 µM
not listed: [8] | [9] | [14] | [17] | [18] | [19] | [20]
inactive: all other assays above

CCCCCCOCCO
not listed: [5] | [9] | [15] | [17] | [20]
inactive: all other assays above

CC(C)c1ccc(C(=O)N=C(N)N)cc1S(C)(=O)=O
inactive: [1] | [2] | [3] | [4] | [6] | [18] | [11] | [14] | [12] | [13]

CCCc1cc(=O)[nH]c(=S)[nH]1
inactive: [1] | [2] | [3] | [6] | [7] | [8] | [19] | [14] | [12] | [16] | [13]

COCCOC[C@H](CC1(C(=O)NC2CCC(C(=O)O)CC2)CCCC1)C(=O)Oc1ccc2c(c1)CCC2 (stereo partly specified)
active: [4] 48.5 µM
not listed: [5] | [7] | [9] | [10] | [12] | [19]
inactive: all other assays above

Cc1cccc(C)c1O
not listed: [5] | [9] | [10] | [11] | [15] | [18] | [19] | [20]
inactive: all other assays above

CCOC(=O)C(C)(C)Oc1ccc(Cl)cc1
not listed: [2] | [5] | [11] | [14] | [17] | [18] | [19]
inactive: all other assays above
